According to PubChem BioAssay (NCI):
Compounds without any hit were thinned out: in the full panel of roughly 83,000, 20% have a hit.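 Treatment: one concentration, 48 hours, 96-well format. Scoring: percent growth, with anything below 10 considered active.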 Values without a mark were called inactive. The source made the active and inactive calls.

Experiments:
Assay in all cases: NCI-60 one-dose screen, 48 h (100 = growth as untreated, 0 = no growth, -100 = all killed)
Conditions in all cases: 10 µM unless noted
[1] = system: T-47D breast
[2] = system: BT-549 breast
[3] = system: MDA-MB-435 melanoma
[4] = system: SW-620 colon
[5] = system: MCF7 breast
[6] = system: HCT-116 colon
[7] = system: HCC-2998 colon
[8] = system: KM12 colon

Compound | growth [1] | growth [2] | growth [3] | growth [4] | growth [5] | growth [6] | growth [7] | growth [8]
CN(C)CCn1c(=O)c2ccccc2n2nc3ccccc3c12 | 99.8% | 103% | 100% | 64.2% | 72.6% | 71.1% | 99.8% | 95%
CCN1C(=O)N(CC)C2C1NN=c1s/c(=C\c3ccc(OC)cc3)c(=O)n12 (stereo not drawn) | 57.3% | 9.76% (active) | -23.7% (active) | 22.8% | 14.4% | 9.53% (active) | 15.4% | 10.5%
Nc1c(Cl)cc(/C=C2\C=Cc3ccccc32)cc1Cl | 95.6% | 101% | 107% | 111% | 123% | 103% | 98% | 106%
C=C1C(=O)O[C@H]2[C@H]1CC/C(COC(=O)C(=O)c1c[nH]c3ccc(Cl)cc13)=C\CC[C@@]1(C)O[C@@H]21 | -44.9% (active) | -87.2% (active) | -96.4% (active) | -75.5% (active) | -32.5% (active) | -99.6% (active) | -75.9% (active) | -72.8% (active)
COc1cc2ncnc(Nc3ccc(F)c(Cl)c3)c2cc1OCC(=O)N1CCOCC1 | 53.5% | 98.5% | 102% | 102% | 83.9% | 84% | 94.3% | 94.4%
COc1ccc(Nc2ncc(C#N)c(NCCCNC(=O)C3CCC3)n2)cc1 | 109% | 70.6% | 68.5% | 41.5% | 63.7% | 50.1% | 97.2% | 64.2%
CN(C)c1ccc(/C=N\NC(=O)c2ccc3nc(-c4ccc(Cl)cc4)[nH]c3c2)cc1 | 59.4% | 106% | 93.9% | 46.3% | 17.4% | 48.6% | 79% | 64.9%
CC(C)C1C2=C(NCCN1C(=O)c1ccncc1)C(C)(C)N(Cc1ccccc1)C2=O (stereo not drawn) | 103% | 104% | 104% | 105% | 95.5% | 92.8% | 100% | 97.6%
C[C@H]1[C@H](C)CC[C@]2(C(=O)NCCNCCN)CC[C@]3(C)C(=CC[C@@H]4[C@@]5(C)CCC(=O)C(C)(C)[C@@H]5CC[C@]43C)[C@H]12 | 39.8% | 92.3% | -75.7% (active) | -74.7% (active) | 12.6% | -51.8% (active) | -43.7% (active) | 11.4%
CCN(CC)CCOc1ccc2c(-c3ccccc3)c(-c3ccc(OC)cc3)c(=O)oc2c1 | 51.4% | 90.6% | 41.3% | 39.4% | 61.3% | 30% | 90.9% | 60.4%
CC[C@H](Nc1nc(N)nc(C)c1C#N)c1nc2cccc(CN(C)c3ncc(C(=O)NO)cn3)c2c(=O)n1-c1ccccc1 | -23.1% (active) | 34.6% | -3.69% (active) | 3.51% (active) | 10.8% | -19.7% (active) | -7.29% (active) | 16.4%
CCOC(=O)NCCCC(=O)NCCc1ccccc1 | 100% | 110% | 109% | 111% | 97.8% | 97.6% | 99.1% | 96.6%
CN1C(=O)N2CN3CCCN(C3)CN3C(=S)NC1C23 (stereo not drawn) | 105% | 117% | 106% | 101% | 95.4% | 106% | 103% | 104%
O=C1CCCC1[n+]1ccccc1 (stereo not drawn) | 43.5% | 84.3% | 106% | 117% | 93% | 79.6% | 107% | 97.6%
CC(=O)O[C@H]1CC[C@]2(C)[C@H]3CC=C4[C@@H]5CC(C)(C)CC[C@]5(C(=O)N5CCN(CCC#N)CC5)CC[C@@]4(C)[C@]3(C)CC[C@H]2C1(C)C | 29% | 40.9% | 31.5% | 19.4% | 11.6% | -2.33% (active) | 47.7% | 28.6%
COCCn1cc(-c2nc(-c3cn(CCOC)c4ncccc34)cs2)c2cc(F)ccc21 | -11.9% (active) | 51.7% | 59.1% | 90.7% | 7.84% (active) | 61.8% | 42.1% | 10.6%

Compound | growth [1] | growth [2] | growth [3] | growth [4] | growth [5] | growth [6] | growth [7] | growth [8]
Cc1ccc(OCCOCCOCCOCCOCCOc2ccc(C)n(O)c2=S)c(=S)n1O | 15.1% | 26% | 32.6% | 27.9% | 11.5% | 18% | -7.72% (active) | 23%
O=c1oc2c(cc1-c1ccccc1)c[n+]([O-])c1ccccc21 | 91% | 95.5% | 101% | 103% | 91.1% | 98.8% | 107% | 104%
Fc1cc2[nH]ncc2c2c3c(c(-c4cn[nH]c4C(F)(F)F)nc12)CCCC3 | -16.2% (active) | -64.2% (active) | 26.2% | 4.23% (active) | 2.27% (active) | 1.05% (active) | -14.2% (active) | 9.4% (active)
CSc1ccc(N2C(=N)C(=S)N(c3ccc(C)cc3)C2=O)cc1 | 83% | 72.2% | 102% | 103% | 85.4% | 93.7% | 104% | 96.5%
CCN(CC)CCOc1ccc2ccc(=O)oc2c1 | 97.5% | 102% | 112% | 101% | 97.6% | 100% | 90.5% | 103%
COc1cc2c3c(c4c5ccccc5[nH]c4c2c(OC)c1OC)C(=O)N(CCN1CCCCC1)C3=O | 59.5% | 96.6% | 33.7% | -66.4% (active) | -56.3% (active) | -85.6% (active) | 22.3% | -20% (active)
CCOC(=O)/C(=C(/C)NCC(C)C)c1cc(O)c(O)c2c(C)cc(=O)[nH]c12 | 34.7% | 63% | 60.9% | 31.8% | 29.4% | 10.1% | 61.9% | 61.5%
O=C(/C=C/c1ccccc1)c1cccc2ccccc12 | 32.9% | 62.5% | 16.8% | 9.3% (active) | 11.6% | 32% | 48.3% | 37.4%
COc1cc2c(c(OC)c1OC)C(=O)CC(c1cccc(C(=O)Nc3ccccc3Br)c1)O2 (stereo not drawn) | 55.4% | 78.8% | 83.9% | 99.3% | 68.9% | 81.5% | 95% | 93.5%
COc1cccc(CNc2c3ccccc3nc3ccccc23)c1OC | 47.5% | 59.7% | 46.3% | 25.4% | 10.1% | 11.8% | 38.3% | 52.4%
CC(C)CCC[C@@H](C)[C@H]1CC[C@H]2[C@@H]3CC=C4c5sc(Nc6cc(C(F)(F)F)cc(C(F)(F)F)c6)nc5CC[C@]4(C)[C@H]3CC[C@]12C | 95.7% | 98.9% | 104% | 100% | 107% | 99.3% | 101% | 102%
O=C(/C=C/C12c3ccccc3C(c3ccccc31)C1C(=O)NC(=O)C12)c1ccco1 (stereo not drawn) | 18.6% | 19.3% | 0.633% (active) | 27.4% | 12.8% | 7.57% (active) | 103% | 12.9%
Cc1nc2sc(C(=O)Nc3cccc4ccccc34)c(N)c2cc1C(=O)c1ccccc1 | 53.7% | 15.2% | -53% (active) | 21.9% | 17.9% | 11.3% | 10.3% | 19.1%
Cc1[nH]c(C(=O)Nc2ccccc2OC2CCN(CCN3CCOCC3)CC2)c(Cl)c1Cl | 86.6% | 80.5% | 105% | 99.7% | 87.2% | 77.1% | 107% | 103%
Cc1cccc(NC(=O)N/C(N)=N/c2nc3ccccc3s2)c1 | 35.5% | 57.2% | 2.83% (active) | 34.3% | 21.9% | 23.8% | 56.4% | 25.1%
